Source: PubChem
PP5 inh = PP5 (human) phosphatase inhibition; P53041; purified PP5c, OMFP substrate fluorescence; inhibition, % at 6.7 µM; 320,000 compounds, 0.18% hits;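 active = inhibition above the campaign's mean inhibition across all tested compounds plus 3 SD, cut at about 9.5% in these data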;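 also: 0% = DMSO only and 100% = 100 µM cantharidin control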
Fh CTSL1 inh = blocks F. hepatica cathepsin L1 in PFM18AAP counter-screen; recombinant F. hepatica cathepsin L1, Z-Leu-Arg-MCA fluorescence; inhibition, % at 5.96 µM; 300,000 compounds, 0.49% hits; AID 1906;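 active = inhibition above the mean of all tested compounds plus 3 SD, set per screening campaign, cut at about 17% in these data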;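 also: 0% = plate median of test compound wells and 100% = 1 µM Z-Phe-Ala-diazomethylketone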
PAFAH2 inh = inhibitors of human PAFAH2; Q99487; recombinant PAFAH2, FP-rhodamine activity probe, fluorescence polarization; inhibition, % at 3.39 µM; 340,000 compounds, 0.99% hits; AID 492956;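 active = inhibition above the mean over all tested compounds plus 3 SD, cut at about 30% in these data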;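 also: inhibitors block probe labeling of enzyme so polarization drops; 0% = enzyme with DMSO and 100% = wells lacking PAFAH2 protein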
pPAFAH FP inh = inhibitors of human plasma PAF acetylhydrolase (pPAFAH); Q13093; 330,000 compounds, 1.5% hits; AID 463082; inhibition, % at 3.39 µM; recombinant pPAFAH, FP-rhodamine probe fluorescence polarization;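 active = inhibition above the mean inhibition across the screen plus 3 SD, cut at about 25% in these data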;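 also: inhibitors block binding of the rhodamine activity-based probe so polarization drops; 0% = enzyme with DMSO and 100% = wells lacking pPAFAH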
Target sequence (Q13093 whole entry, looked up): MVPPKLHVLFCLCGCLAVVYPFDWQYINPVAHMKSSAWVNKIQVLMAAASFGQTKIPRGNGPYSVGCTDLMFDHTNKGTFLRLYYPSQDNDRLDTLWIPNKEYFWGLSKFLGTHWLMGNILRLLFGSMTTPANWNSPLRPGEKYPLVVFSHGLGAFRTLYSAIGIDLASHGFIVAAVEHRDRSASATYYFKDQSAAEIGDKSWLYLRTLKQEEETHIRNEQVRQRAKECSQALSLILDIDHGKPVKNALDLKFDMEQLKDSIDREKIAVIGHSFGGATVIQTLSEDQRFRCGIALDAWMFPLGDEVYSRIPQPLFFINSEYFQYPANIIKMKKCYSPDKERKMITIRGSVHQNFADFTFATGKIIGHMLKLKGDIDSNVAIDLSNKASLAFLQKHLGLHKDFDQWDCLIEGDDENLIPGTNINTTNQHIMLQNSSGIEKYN
PAFAH1B2 FP inh = inhibitors of human PAFAH1B2. recombinant PAFAH1B2, FP-rhodamine activity probe, fluorescence polarization. inhibition, % at 3.39 µM. 340,000 compounds, 1.2% hits. AID 492953;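 active = inhibition above the mean of all tested compounds plus 3 SD, cut at about 24% in these data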;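 also: 0% = enzyme with DMSO and 100% = wells lacking PAFAH1B2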
PAFAH1B3 inh = PAFAH1B3 (human) inhibition | Q15102 | recombinant PAFAH1B3, FP-rhodamine probe, fluorescence polarization | inhibition, % at 3.39 µM | 340,000 compounds, 0.28% hits;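 active = inhibition above the screen-wide average of all tested compounds plus 3 SD, cut at about 25% in these data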;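 also: 0% = enzyme with DMSO only and 100% = wells lacking PAFAH1B3 protein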
Target sequence (Q15102 whole entry, looked up): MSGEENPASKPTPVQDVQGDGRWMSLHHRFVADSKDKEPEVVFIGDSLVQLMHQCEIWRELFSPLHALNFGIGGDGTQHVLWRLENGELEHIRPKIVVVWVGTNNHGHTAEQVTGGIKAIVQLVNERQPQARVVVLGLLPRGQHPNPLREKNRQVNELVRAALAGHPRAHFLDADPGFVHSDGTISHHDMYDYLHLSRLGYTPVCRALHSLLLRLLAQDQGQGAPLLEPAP
PAFAH2 FP conf = confirmation of human PAFAH2 inhibitors; shares compounds with PAFAH2 inh; recombinant PAFAH2, FP-rhodamine activity probe, fluorescence polarization; inhibition, % at 3.39 µM; 2,300 compounds, 65% hits;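 active = mean inhibition over three repeats above a set limit taken from the earlier primary screen, cut at about 30% in these data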;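 also: inhibitor blocks binding of rhodamine activity probe so polarization falls; 0% = enzyme with DMSO and 100% = wells lacking PAFAH2 protein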
Starred values were filed as active, the others as inactive. In the library only some 3% were active in any assay of this set; here they are far more common.

What do the screens show for `O=c1c2c(nc3c(-c4cccc5ccccc45)c[nH]n13)CCC2`?
PP5 inh: -2; Fh CTSL1 inh: 7; PAFAH2 inh: 68*; pPAFAH FP inh: 11; PAFAH1B2 FP inh: 1; PAFAH1B3 inh: 6; PAFAH2 FP conf: 69*

Results for O=C(c1cc(-c2ccc(Cl)cc2)n[nH]1)N1CCN(C(=O)c2ccco2)CC1 ?
PP5 inh: 1; Fh CTSL1 inh: -4; PAFAH2 inh: -4; pPAFAH FP inh: 3; PAFAH1B2 FP inh: 3; PAFAH1B3 inh: 3

How did Cn1ccc(C(=O)OCC(=O)Nc2ccccc2Cl)n1 do in these assays?
PAFAH2 inh: 39*; PAFAH1B2 FP inh: 5; PAFAH1B3 inh: 2; PAFAH2 FP conf: 28

Results for Cc1ccccc1CN1C(=O)/C(=C\c2ccc(C(=O)NCCN3CCOCC3)cc2)Sc2ccccc21 ?
PP5 inh: 4; Fh CTSL1 inh: 3; PAFAH2 inh: 9; pPAFAH FP inh: 21; PAFAH1B2 FP inh: 2; PAFAH1B3 inh: -3

What do the screens show for `O=C(OCc1ccccc1)c1ccc(NCc2cc(O)ccc2O)cc1`?
PAFAH2 inh: 72*; PAFAH1B2 FP inh: 2; PAFAH1B3 inh: 14; PAFAH2 FP conf: 57*

Results for Cc1ccc(C)c(NC(=O)COc2coc(CN3CCc4ccccc4C3)cc2=O)c1 ?
PP5 inh: -1; Fh CTSL1 inh: 1; PAFAH2 inh: 3; pPAFAH FP inh: 8; PAFAH1B2 FP inh: 3; PAFAH1B3 inh: 1

What do the screens show for `O=C(CC1NC2CCCCC2NC1=O)Nc1cccc(C(F)(F)F)c1` (configuration not stated)?
PP5 inh: 1; Fh CTSL1 inh: -3; PAFAH2 inh: 36*; pPAFAH FP inh: 4; PAFAH1B2 FP inh: -1; PAFAH1B3 inh: -4; PAFAH2 FP conf: 14

How did COc1ccccc1CC(=O)NC12CC3CC(CC(C3)C1)C2 do in these assays?
PP5 inh: -1; Fh CTSL1 inh: -1; PAFAH2 inh: 1; pPAFAH FP inh: -1; PAFAH1B2 FP inh: 0; PAFAH1B3 inh: 4

How did CCCCC1=CC2=CC(=O)C(C)(OC(=O)CC)C(=O)C2=CN1C1CCCC1 (configuration not stated) do in these assays?
PP5 inh: 2; Fh CTSL1 inh: -2; PAFAH2 inh: -2; pPAFAH FP inh: 4; PAFAH1B2 FP inh: 4; PAFAH1B3 inh: 1

How did Cc1ccc(NC(=O)Cc2ccccc2F)cc1S(=O)(=O)N1CCCCCC1 do in these assays?
PP5 inh: 5; PAFAH2 inh: 5; pPAFAH FP inh: 2; PAFAH1B2 FP inh: -5; PAFAH1B3 inh: 0

Results for Cc1ccc(/C=C/C(=O)Nc2cc(S(N)(=O)=O)ccc2O)cc1 ?
PP5 inh: -1; Fh CTSL1 inh: -3; PAFAH2 inh: 24; pPAFAH FP inh: 2; PAFAH1B2 FP inh: 12; PAFAH1B3 inh: 9

How did CCOC(OCC)c1cc2ccccc2cn1 do in these assays?
PAFAH2 inh: 0; pPAFAH FP inh: 0; PAFAH1B2 FP inh: 2; PAFAH1B3 inh: -3

Results for O=C(COC(=O)c1c(F)cccc1Cl)NC1CCCCC1 ?
PAFAH2 inh: 66*; PAFAH1B2 FP inh: 3; PAFAH1B3 inh: 5; PAFAH2 FP conf: 48*

How did CC1=NN(c2ccc(C)cc2)C(=O)/C1=C/c1ccc(-c2cc([N+](=O)[O-])ccc2O)o1 do in these assays?
PAFAH2 inh: 34*; PAFAH1B2 FP inh: 11; PAFAH1B3 inh: 20; PAFAH2 FP conf: 20

What do the screens show for `Cc1cccc(C(=O)Nc2cc(Cl)ccc2-n2cncn2)c1[N+](=O)[O-]`?
PP5 inh: 0; Fh CTSL1 inh: 0; PAFAH2 inh: 39*; pPAFAH FP inh: 8; PAFAH1B2 FP inh: 2; PAFAH1B3 inh: 1; PAFAH2 FP conf: 31*

How did Cc1ccc(CCC(=O)NCc2ccccc2)o1 do in these assays?
PP5 inh: 1; Fh CTSL1 inh: 1; PAFAH2 inh: 7; pPAFAH FP inh: 6; PAFAH1B2 FP inh: 6; PAFAH1B3 inh: 5

How did Cc1nc(N2CCOCC2)c2cc(-c3ccccc3)sc2n1 do in these assays?
PP5 inh: 0; Fh CTSL1 inh: 3; PAFAH2 inh: 0; pPAFAH FP inh: 4; PAFAH1B2 FP inh: 5; PAFAH1B3 inh: -2

Results for CC(=O)Nc1cccc(C(=O)OCC(=O)NC(C)c2ccc(F)cc2)c1 (configuration not stated) ?
PP5 inh: 1; Fh CTSL1 inh: 5; PAFAH2 inh: 46*; pPAFAH FP inh: -11; PAFAH1B2 FP inh: -1; PAFAH1B3 inh: 10; PAFAH2 FP conf: 36*

What do the screens show for `Cn1nccc1C(=O)OCC(=O)Nc1cccc(Cl)c1`?
PP5 inh: 2; PAFAH2 inh: 66*; pPAFAH FP inh: 3; PAFAH1B2 FP inh: 7; PAFAH1B3 inh: 2; PAFAH2 FP conf: 52*

How did COc1ccc(/C=C2/C(=O)N(Cc3ccccc3)N=C2C)cc1 do in these assays?
PP5 inh: 2; Fh CTSL1 inh: 0; PAFAH2 inh: 0; pPAFAH FP inh: 5; PAFAH1B2 FP inh: -2; PAFAH1B3 inh: 5

How did Cc1ccc(S(=O)(=O)N2CCOCC2)cc1C(=O)OCC(=O)Nc1ccc2c(c1)OCO2 do in these assays?
PP5 inh: 0; Fh CTSL1 inh: -2; PAFAH2 inh: 37*; pPAFAH FP inh: 4; PAFAH1B2 FP inh: 3; PAFAH1B3 inh: 8; PAFAH2 FP conf: 23

What do the screens show for `O=C1CCNc2ccc(-c3ccccc3)cc21`?
PP5 inh: 3; Fh CTSL1 inh: -3; PAFAH2 inh: 0; pPAFAH FP inh: 2; PAFAH1B2 FP inh: 6; PAFAH1B3 inh: 3

How did CNc1ccc(C(=O)OCC(=O)Nc2ccnn2C(C)C)cc1[N+](=O)[O-] do in these assays?
PP5 inh: 1; PAFAH2 inh: 60*; pPAFAH FP inh: 2; PAFAH1B2 FP inh: 4; PAFAH1B3 inh: 3; PAFAH2 FP conf: 46*

Results for O=C(COC(=O)c1c[nH]c(=O)[nH]c1=O)Nc1cccc([N+](=O)[O-])c1 ?
PP5 inh: -2; PAFAH2 inh: 31*; pPAFAH FP inh: -1; PAFAH1B2 FP inh: 2; PAFAH1B3 inh: 9; PAFAH2 FP conf: 23

How did CCOc1ccc(C(=O)OCC(=O)NC2CCCCCCC2)cc1 do in these assays?
PP5 inh: 4; PAFAH2 inh: 93*; pPAFAH FP inh: 20; PAFAH1B2 FP inh: 1; PAFAH1B3 inh: 4; PAFAH2 FP conf: 86*
